Compounds without any hit were thinned out: in the full panel of roughly 83,000, 20% have a hit.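 96-well plates, one dose, 48 hours. Percent growth reported; active if below 10.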 A number with no mark means an inactive call. Active and inactive are the calls of the source.
tested on: U251 CNS; assay: NCI-60 one-dose screen, 48 h (100 = growth as untreated, 0 = no growth, -100 = all killed); settings: 10 µM unless noted

SMILES | growth [%]
COc1cc2c(cc1OC)C(C)N(S(N)(=O)=O)CC2 (stereo not drawn) | 114
CCCC/C(CC)=N\NS(=O)(=O)c1ccc([N+](=O)[O-])cc1 | 88.6
O=[N+]([O-])c1ccc(O)cc1Br | 103

tested on: PC-3 prostate; assay: as above; settings: 10 µM unless noted

SMILES | growth
COc1ccc(C(O)c2cc3c(N)c(C(=O)Nc4cccc(Br)c4)sc3nc2C)cc1 (stereo not drawn) | 15.6%
CC/C(=C(/c1ccc(Cl)cc1)c1ccc(OCCN2CCCCC2)cc1)c1ccc(OC)cc1 | 30.9%
CCOC(=O)c1c2c(n3cccc(F)c13)C(=O)c1ncccc1C2=O | 13.7%
CC(=O)O[C@@H]1C[C@]2(C(C)C)O[C@@]1(C)[C@@H]1CCC(C)=C1[C@@H]2OC(=O)/C=C/c1ccccc1 | 56.5%
O=C(O)c1ccc(-n2cc(/C=N/Nc3ccccc3)c(-c3ccc(F)cc3F)n2)cc1 | 51.9%
O=C(NCc1ccc(Cl)cc1Cl)C1CCC(=O)N1c1cccs1 (stereo not drawn) | 87.4%
CCSc1oc(-c2ccccc2)nc1[P+](c1ccccc1)(c1ccccc1)c1ccccc1 | -1.59% (active)
O=C1C(=O)N(Cc2ccc(-c3ccccc3)cc2)c2ccc(OC(F)(F)F)cc21 | 17.4%
Cc1nc2sc(C(=O)Nc3ccc(Br)cc3)c(N)c2cc1C(O)c1ccccc1 (stereo not drawn) | 61.4%
O=C(Cn1cc(CSc2nc3ccccc3o2)nn1)Nc1ccc(F)cc1F | 101%
COC(=O)c1nc(-c2ccc(C)cc2)oc1S(=O)(=O)c1cccc(OC)c1 | 103%
COc1ccc(C/C(C)=C(/c2ccc(OCCN(C)C)cc2)c2ccc(OC(=O)NCc3ccccc3)cc2)cc1 | 68.4%
COc1ccc(/C=C(\C#N)n2nnc3cc(F)c(F)cc32)cc1 | 41.2%
COC(=O)c1c2c(c(C)[n+]([O-])c1C)C(=O)C(NCc1cccc(OC)c1)=CC2=O | 6.62% (active)
COc1ccc(-c2nc3cc(C(=O)NCc4ccccc4)ccc3n2C2CCCCC2)cc1 | 85.3%
CCN(CC)CCn1c2ccc(OC)cc2c2sc3cc(OC)ccc3c(=O)c21 | 25.6%
COc1ccc(C(=O)N2c3ccccc3Sc3ccccc32)c(OC)c1 | 10.5%
CCN1CCN(C(=O)[C@]23CCC(C)(C)C[C@@H]2C2=CC[C@@H]4[C@@]5(C)CCC(=O)C(C)(C)[C@@H]5CC[C@@]4(C)[C@]2(C)CC3)CC1 | 26.1%
Clc1ccc2c(NC3CCC(N4CCOCC4)CC3)ccnc2c1 (stereo not drawn) | 62.3%
CCCOC(=O)Nc1nc2ccc(SCC(C)C)cc2s1 | 45.9%

SMILES | growth
COc1ccc(Nc2ncc(Br)c(NCCCNC(=O)c3cccs3)n2)cc1 | 42.1%
N#Cc1c(-c2ccccc2)cc(-c2ccc(Nc3nc(Nc4ccc(Cl)cc4)nc(Nc4ccc(Cl)cc4)n3)cc2)nc1N | 20.7%
COC(=O)c1c(C)c2n(c1C)C(=O)C(c1ccccc1)=C2 | 84.4%
COc1ccc(Nc2ncc(Br)c(NCCCNC(=O)C3CCCC3)n2)cc1 | 44%
C=CCn1c(C)nc2ccc(Nc3nc(Nc4ccc5nc(C)n(CC=C)c5c4)c4ccccc4n3)cc21 | -47.8% (active)
O=C(O)c1cn(C2CC2)c2cc(N3CCN(Cc4ccc5ccccc5c4O)CC3)c(F)cc2c1=O | 39.3%
N#C/C(=C\c1c(-c2ccccc2)[nH]c2ccccc12)C(N)=O | 69.8%
COc1ccc(C2CC(c3ccc(Nc4nc(Nc5ccccc5)nc(Nc5ccccc5)n4)cc3)=NN2C(C)=O)cc1 (stereo not drawn) | 86.4%
COc1cc2c(c(OC)c1OC)CCC(c1cccc(C(=O)Nc3cccc(Cl)c3)c1)O2 (stereo not drawn) | 34%
COc1cc(OCc2cccc(Br)c2C)cc(OC)c1C=O | 79.6%
COC1=CC(c2ccc[nH]2)=N/C1=C\c1[nH]c(C)c(C(=O)OC(C)C)c1C | 8.84% (active)
CCCc1c(OC(=O)c2ccccc2)nc2[nH]c(=O)sc2c1C | 97.2%
CN(C)c1ccc(-c2c(C#N)c(N)nn2C(=O)c2ccc(NC(=O)c3ccccn3)cc2)cc1 | 77.4%
CC1CCN(CCOc2ccc(CNc3ccc4nc(CCC5CCCCC5)[nH]c4c3)cc2)CC1 | 40.3%
COc1cc2c(cc1OCCCN1CCN(CCCOc3cc4c(cc3OC)C(=O)N3CCC[C@H]3C=N4)CC1)C=CC(C)(C)O2 | -75.3% (active)
Oc1c(I)cc(I)cc1CNCCN(Cc1ccccn1)Cc1ccccn1 | -41% (active)
O=CN1N=C(c2cccc(Nc3ccnc4cc(Cl)ccc34)c2)CC1c1ccccc1 (stereo not drawn) | 24.2%
COc1cc2c(cc1OC)C(C)N(S(N)(=O)=O)CC2 (stereo not drawn) | 89%
CCCC/C(CC)=N\NS(=O)(=O)c1ccc([N+](=O)[O-])cc1 | 84.5%
O=[N+]([O-])c1ccc(O)cc1Br | 88.8%
